Screening data (PubChem)
Sampled rows, rich in hits. Any-hit rate of the full collection: about 2%.
TDP-43 yeast inh: qHTS of TDP-43 Inhibitors. TDP-43 expressing yeast growth rescue, BacTiter-Glo, 24 h. Potency, µM (highest dose often 46.1 µM), inactives show at the top dose growth rescue (activation), actives largely listed as activators. 1.8% of 410,000 active. AID 652104, 2013; note: potency is the fitted concentration of half-maximal effect; % of control where 0% means no effect; nearly all actives have a fitted effect of over 50% in size
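Cell-based yeast growth screen: TDP-43 expression induced in galactose, inoculum OD600=0.02 after raffinose pregrowth to mid-log. Read-out BacTiter-Glo luminescence at 24 hr, 30 deg C; inhibition of toxicity seen as signal increase.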
IDH1 R132H inh: qHTS for Inhibitors of mutant isocitrate dehydrogenase 1 (IDH1): qHTS. Potency, µM (titrated, usually from 76.6 µM), without a hit: at the highest dose activity change, negative = inhibition, usual class: inhibitors. Isocitrate dehydrogenase [NADP] cytoplasmic (Homo sapiens), O75874. 0.093% of 390,000 active. IDH1-R132H enzyme, NADPH consumption, diaphorase/resazurin fluorescence. AID 602179, 2012; note: potency is the fitted concentration of half-maximal effect; % is set by controls: 0 for no effect and ±100 for the full control effect; nearly all actives have a fitted effect of over 65% in size
Target sequence (O75874 whole entry R132H, stated change not applied): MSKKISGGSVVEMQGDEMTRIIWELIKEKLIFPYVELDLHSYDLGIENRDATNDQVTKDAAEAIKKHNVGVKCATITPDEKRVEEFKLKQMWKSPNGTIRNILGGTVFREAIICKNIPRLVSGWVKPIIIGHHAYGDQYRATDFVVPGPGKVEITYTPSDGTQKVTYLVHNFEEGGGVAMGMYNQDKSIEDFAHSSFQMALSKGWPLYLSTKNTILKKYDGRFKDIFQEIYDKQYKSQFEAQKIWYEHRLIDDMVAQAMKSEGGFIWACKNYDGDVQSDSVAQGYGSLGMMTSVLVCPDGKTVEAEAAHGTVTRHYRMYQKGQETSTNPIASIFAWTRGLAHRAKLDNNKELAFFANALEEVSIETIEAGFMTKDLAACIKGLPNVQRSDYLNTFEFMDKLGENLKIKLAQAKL
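IDH1-R132H (0.5 ug/mL dispensed) in pH 7.5 Tris buffer was preincubated 30 min with compound, then given a substrate mix of 0.016 mM NADPH and 2 mM alpha-KG for 80 min at room temperature; remaining NADPH was read by diaphorase/resazurin fluorescence.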
LDHA block: qHTS assay for inhibitors of human lactate dehydrogenase; purified LDHA, NADH/diaphorase-resazurin fluorescence; hits give low values; L-lactate dehydrogenase A chain (Homo sapiens), P00338; activity change, % (values are at about 110 or 230 µM); 0.15% of 480,000 active; in the data active = activity change below about -30%; inconclusive = mostly about -25% to -30%;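 note: plate controls were DMSO wells for no effect and wells without enzyme for full effect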
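Resorufin fluorescence (ex540/em590), read at 0 and 20 min after diaphorase/resazurin addition, reports the NADH left after a 5 min room-temperature reaction of 2 nM human LDH5 with 0.06 mM NADH and 0.2 mM pyruvate.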
Abeta yeast res: qHTS for compounds that reverse cellular toxicity of Amyloid beta (A-beta) peptide in yeast: Primary Screen. yeast expressing A-beta42, growth rescue, OD600, 48 h; response scale: 0% DMSO, 100% iron-clioquinol control. Potency, µM (highest dose often 46.1 µM), actives largely listed as activators. 0.063% of 410,000 active. AID 1347071, 2019; note: potency is the fitted concentration of half-maximal effect; nearly all actives have a fitted effect of over 55% in size
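Growth rescue measured by 600 nm absorbance after 48 h yeast culture at 30 C with compound. Values normalized between DMSO and an equimolar ferric chloride plus clioquinol control.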
FUS suppressor: qHTS for Suppressors of FUS Proteinopathy: Primary screen using FUS-linked yeast assay; S. cerevisiae FUS-expressing, growth rescue, OD600, 24 h; 0.24% of 390,000 active; Potency, µM (highest dose often 76.6 µM), usual class: activators;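 note: potency is the fitted concentration of half-maximal effect; plate controls were DMSO vehicle for no effect and reference control for full effect; nearly all actives have a fitted effect of over 55% in size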
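S. cerevisiae expressing FUS from galactose induction served as the toxicity model. Growth after 24hr at 30C, read as absorbance at 600 nm, indicates suppression of toxicity; compounds dosed at several concentrations.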
aSyn yeast inh: qHTS of alpha-syn Inhibitors; Yeast expressing alpha-synuclein, growth rescue, BacTiter-Glo, 24 h; Potency, µM (series often up to 46.1 µM), without a hit: top-dose growth rescue (activation), usual class: activators; 0.14% of 370,000 active; note: potency is the fitted concentration of half-maximal effect; % of control where 0% means no effect; nearly all actives have a fitted effect of over 65% in size
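Readout is rescue of growth in alpha-synuclein-expressing yeast, so inhibitors of toxicity appear as activators. Growth after 24 hr at 30 deg C in galactose medium is quantified by luminescence.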
* hit, by the source's call; i = inactive; ? = inconclusive; nt = no result shown; ! = not confirmed by another sample; [ ] = remark or other dose. Unless noted, calls come from the whole dose curve; as a rule, active = well fitted curve in the direction sought with a large enough effect; inconclusive = small, poorly fitted or top-dose-only effect, or another doubt; inactive = no such curve, though single readings can be large; an effect the other way counts as inactive or inconclusive.

SMILES | TDP-43 yeast inh | IDH1 R132H inh | LDHA block | Abeta yeast res | FUS suppressor | aSyn yeast inh
O=C(CC1S/C(=N\S(=O)(=O)c2ccccc2)N(c2ccccc2)C1=O)Nc1ccc(F)cc1 (stereo not given) | -3% | 6% | -7 | i | 18µM* | 8%
CCN1CCN(C(=O)c2ccc3c(c2)N(Cc2ccc(C)cc2)CCS3)CC1 | 5% | 11% | -2 | nt | i | 11%
Fc1ccccc1NC(=S)Nc1ccc(Br)cc1 | 13µM* | -4% | -5 | i | i | -41%
Cc1cc(O)c2c(-c3ccccc3)cc(=O)oc2c1 | ? | 3% | -5 | i | i | -18%
CC(=O)c1ccccc1S(=O)(=O)NCC(=O)O | nt | nt | -2 | nt | nt | nt
COc1ccc(C2=NOC(Cn3nc(-c4ccccc4)cc3C(=O)NCc3cccs3)C2)cc1 (stereo not given) | 4% | -12% | -5 | i | 32µM* | 8%
O=C(CCl)N(c1ccccc1)c1ccccc1 | 18µM* | 1% | -4 | i | i | 12%
CCCCNC(=O)[C@@H]1CSC2c3ccc(OC)c(OC)c3C(=O)N21 (stereo not given in full) | -4% | -4% | -11 | i | i | 0%
COc1ccc(NC(=O)c2ccco2)cc1NC(=O)c1ccc(C)c(C)c1 | 16µM* | -8% | -2 | i | i | nt
O=S(=O)(NCCc1csc(-c2ccccc2)n1)c1ccc2c(c1)OCCO2 | 20µM* | 7% | -1 | i | i | 9%
Cc1scc(-c2n[nH]c(=S)n2C(C)c2ccccc2)c1C (stereo not given) | 35µM* | -2% | -1 | i | nt | -1%
CCOc1cc(/C=N/NC(=O)N/N=C/c2ccc(O)c(OCC)c2)ccc1O | 23% | 8% | -7 | i | i | -10%
COc1cc(Br)c(/C=C(/C#N)C(=O)C(C)(C)C)cc1OC | nt | nt | 6 | nt | nt | nt
CN(C)S(=O)(=O)c1cccc(N=C2NN=C(c3ccccc3)CS2)c1 | 0% | 40µM* | -3 | i | ? | -6%
COc1cccc(-c2nc(CS(=O)(=O)CC(=O)NCc3cccnc3)c(C)o2)c1 | nt | nt | -34* | nt | nt | nt
Cc1cc(SCC(=O)NC(=O)NCc2ccco2)nc2c(C)cccc12 | -9% | 7% | -17 | i | ? | 11µM*
O=C(NCC1CCCO1)c1ccccc1NS(=O)(=O)c1cccc([N+](=O)[O-])c1 (stereo not given) | 7% | 2% | -6 | i | i | ?
O=C(CS(=O)(=O)c1cccc2nsnc12)N1CCN(c2cccc(C(F)(F)F)c2)CC1 | 20µM* | -8% | 3 | i | i | 14%
COc1ccc(OCCCC(=O)ON=C(N)c2ccccc2Cl)cc1 | 10µM* | 3% | -1 | i | i | 4%[1.84 µM]
CN(C(=O)CSc1ncnc2ccccc12)C1CCCCC1 | 13µM* | 8% | -10 | i | i | 4%
Cc1ccc(CCNC(=O)CN2N=C(c3ccc(C)cc3)CCC2=O)cc1 | ? | 26% | -9 | i | i | nt
CC(=O)Oc1ccc2c(C)c(CC(=O)NCCc3ccc(Cl)cc3)c(=O)oc2c1OC(C)=O | nt | nt | 1 | nt | nt | nt
O=C(COc1ccccc1)Nc1nn2cc(-c3ccccc3)nc2s1 | nt | nt | -6 | nt | nt | nt
N/C(=N\OC(=O)c1ccc(Cl)c(Cl)c1)c1cccnc1 | 6.3µM* | 5% | -4 | i | i | 1%
CCC(=O)N1N=C(c2cccs2)CC1c1ccc(C)cc1 (stereo not given) | 20µM* | 4% | 1 | i | i | 16%
CC(C)CNC(=O)CSc1ccc(S(=O)(=O)N(C)C2CCCCC2)cn1 | 8% | 3% | -7 | i | i | 11%
COc1ccc(-n2cnc3c2NC(=O)CC3c2cccnc2)cc1 (stereo not given) | nt | nt | 97 | nt | nt | nt
CC(C)c1nnc(NC(=O)c2nc(SCc3ccc(F)cc3)ncc2Cl)s1 | 12% | -21% | -2 | i | 8.9µM* | nt
CC1CCN(CCOCCOc2ccc(Cl)cc2Br)CC1 | -25% | 4% | -34* | i | i | 8%
